Source: PubChem BioAssay (NCATS)
Results filed as inconclusive are left out. A call without a number means that no potency is given here. Active and inactive are the calls of the source. The call rests on the fitted dose curve; in most records, active means well fitted curve in the direction sought with a large enough effect; inconclusive means small, poorly fitted or top-dose-only effect, or another doubt; inactive means no such curve, though single readings can be large; an effect the other way counts as inactive or inconclusive.

How the values were obtained:
[1] = HEK-293 Cancer Cell Toxicity qHTS against the NCATS CANVASS Library (AID 1347355); further: nearly all actives have a fitted effect of over 65% in size; further: potency means the concentration at half of the fitted maximal effect; on outcome: series mostly up to about 46 µM
Procedure, shortened: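 Toxicity was measured as CellTiter-Glo luminescence after 72 h exposure to an 11-point compound series. Compound was added to 1000 cells/well 4 h after seeding.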

[2] = HPAF-II 24hr Apoptosis Induction qHTS against the NCATS CANVASS Library (AID 1347356)
Procedure, shortened: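 Caspase-Glo 3/7 luminescence, read after 15 min room-temperature development, measures apoptosis in HPAF-II cells treated 24 h at 37 degrees C with an 11-point concentration series; 500 cells/well; doxorubicin control.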

[3] = HEK293 18hr Apoptosis Induction qHTS against the NCATS CANVASS Library (AID 1347357)
Procedure, shortened: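 Caspase-Glo 3/7 luminescence (15 min, room temperature) measured apoptosis after an 18-hour, 37 degrees C exposure of HEK293 cells (500 cells/well) to compounds in 11 points.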

[4] = HPAF-II 12hr Apoptosis Induction qHTS against the NCATS CANVASS Library (AID 1347358)
Procedure, shortened: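 Caspase-3/7 activation by DEVD-substrate luminescence (Caspase-Glo 3/7, 15 min, room temperature) after a 12-hour compound exposure in 11 concentrations, of HPAF-II pancreatic cells seeded at 500/well in DMEM with 10% FBS.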

[5] = HPAF-II 18hr Apoptosis Induction qHTS against the NCATS CANVASS Library (AID 1347360)
Procedure, shortened: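 Caspase-3/7 activation was measured with luminescent Caspase-Glo 3/7 reagent (15 min, RT) in HPAF-II cancer cells (500 cells/well). Before detection, cells had been treated for 18 h at 37 C with compounds (11 points).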

[6] = HEK293 12hr Apoptosis Induction qHTS against the NCATS CANVASS Library (AID 1347361)
Procedure, shortened: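 HEK293 cells (500/well, DMEM + 10% FBS) were exposed to natural products across an 11-point series for 12 hours at 37 degrees C. Caspase-3/7 activity was then measured with DEVD luciferase luminescence after 15 min at room temperature.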

[7] = KB-3-1 Cancer Cell Toxicity qHTS against the NCATS CANVASS Library (AID 1347366); further: nearly all actives have a fitted effect of over 75% in size; further: potency means the concentration at half of the fitted maximal effect
Procedure, shortened: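 CellTiter-Glo luminescence measured viability after 72 h at 37C. KB-3-1 cells were seeded at 500 per well in DMEM/10% FBS.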

[8] = qHTS for ATAD5 Agonist screened against the NCATS CANVASS Library (AID 1347367);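 further: luciferase reporter driven by ATAD5 which rises upon DNA damage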
Procedure, shortened: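 Genotoxicity via ATAD5-luciferase luminescence after 16 h compound exposure (11-point series) at 37C in HEK293T-ATAD5 cells. CellTiter-Fluor viability read precedes the luminescence read; MMS serves as positive control.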

[9] = G06 Cancer Cell Toxicity qHTS against the NCATS CANVASS Library (AID 1347368); further: nearly all actives have a fitted effect of over 60% in size; further: potency means the concentration at half of the fitted maximal effect
Procedure, shortened: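 Viability measured by CellTiterGlo ATP luminescence after 72 hr at 37C, 5% CO2. Canine G06 glioma cells plated at 500/well. Compounds tested as 11-point qHTS titrations.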

[10] = MCF7 Cancer Cell Toxicity qHTS against the NCATS CANVASS Library (AID 1347369)
Procedure, shortened: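 Cytotoxicity was measured as CellTiterGlo luminescence (ATP) after 72 h at 37 °C. The cells were MCF7 at 500 per well, with an 11-point compound concentration series.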

[11] = qHTS for ATAD5 Antagonist screened against the NCATS CANVASS Library (AID 1347370); further: nearly all actives have a fitted effect of over 65% in size; further: potency means the concentration at half of the fitted maximal effect
Procedure, shortened: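 Compounds (11-point) co-dosed with 10 µM 5-FUrd for 16 h at 37 °C onto HEK293T-ATAD5 luciferase reporter cells. Viability measured by CellTiter-Fluor fluorescence, then ATAD5 reporter signal by luminescence.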

[12] = target: Nuclear receptor subfamily 1 group I member 3 (Homo sapiens) (UniProt Q14994); assay: qHTS for Constitutive Androstane Receptor (CAR) Agonist screened against the NCATS CANVASS Library (AID 1347373);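 further: every well also contained 1.5 µM PK11195 alongside the test compound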; further: potency means the concentration at half of the fitted maximal effect
Procedure, shortened: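 Agonist mode with 1.5uM PK11195 present: compounds for 24hr on HepG2-hCAR-CYP2B6 cells. CellTiter-Fluor fluorescence (ex 405, em 540 nm) gives viability; ONE-Glo luminescence reports CAR activation.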

[13] = 10-beta competent E. coli microbial cell viability qHTS against the NCATS CANVASS Library (AID 1347376); further: series mostly up to about 46 µM
Procedure, shortened: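 Read-out: BacTiter-Glo ATP luminescence, taken 20 min after reagent addition. Beforehand, 10-beta competent E. coli at 0.2 OD had been incubated overnight at 37C with compounds at 11 concentrations.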

[14] = Inflammasome Signaling qHTS Counterscreen: IL-1-beta AlphaLISA counterscreen against the NCATS CANVASS Library (AID 1347381);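 further: cell-free check with purified IL-1β in medium and no THP-1 cells; series mostly up to about 57 µM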
Procedure, shortened: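 Purified IL-1-beta (4 pg/well) + compound, 11-pt conc. series; acceptor beads 6 ug/mL + biotin-Ab 0.6 nM final, 1 h RT; SA-donor 24 ug/ml final, 30 min dark RT; read ex 680/em 615.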

[15] = qHTS for Activators of p53 Stress Response Pathway screened against the NCATS CANVASS Library (AID 1347388)
Procedure, shortened: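 p53RE-bla HCT-116 cells (4000/well) were plated 5 h at 37C, exposed to compounds for 16 h at 37C over an 11-point concentration series, then loaded with CCF4 for 2 h at room temperature; 460/530 nm emission ratio read.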

[16] = qHTS assay for small molecule disruptors of mitochondrial membrane potential screened against the NCATS CANVASS Library (AID 1347389); further: nearly all actives have a fitted effect of over 60% in size; further: potency means the concentration at half of the fitted maximal effect
Procedure, shortened: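 Mitochondrial membrane potential in HepG2: 1 h compound treatment (11-point concentration series), 30 min m-MPI dye at 37C, then dual fluorescence of J-aggregates (ex 540/em 590) and monomers (ex 490/em 535); lower red/green ratio indicates depolarization.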

[17] = Viability qHTS for inhibitors of the SERCaMP assay screened against the NCATS CANVASS Library (AID 1347400); further: nearly all actives have a fitted effect of over 70% in size; further: potency means the concentration at half of the fitted maximal effect
Procedure, shortened: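 CellTiter-Glo luminescence measured cytotoxicity after 48 h at 37C of compound treatment (11-point series). Cells were SH-SY5Y-GLuc SERCaMP MJH297 derivatives, seeded at 1000 per well 4 h beforehand.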

[18] = Redox Reaction Profiling qHTS: Assay Interference Panel against the NCATS CANVASS Library (AID 1347401); further: potency means the concentration at half of the fitted maximal effect
Procedure, shortened: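 Quantitative HTS over an 11-point series was run in HEPES pH 7.3 with 50 mM NaCl, 200 uM DTT and 5 uM resazurin. Initial and 15-min resorufin fluorescence readings were taken.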

[19] = qHTS for H2AX Agonists against the NCATS CANVASS Library (AID 1347378); further: potency means the concentration at half of the fitted maximal effect
Procedure, shortened: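 Phospho-H2AX (S139) in CHO-K1 lysates measured by HTRF, reported as 665/615 nm emission ratio after 24 hr antibody incubation at room temperature. Cells were first treated with a compound series for 3 hr at 37C (0.76% DMSO final).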

[20] = Secretion counterscreen for inhibitors of the SERCaMP assay screened against the NCATS CANVASS Library (AID 1347390);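 further: light from luciferase secreted into medium read as a measure of general secretion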; further: potency means the concentration at half of the fitted maximal effect
Procedure, shortened: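 Counterscreen for secretory-pathway interference: after 4 h attachment, SH-SY5Y-GLuc cells were exposed 20 hours to compounds (final 0.001 - 77 uM), then coelenterazine added and GLuc luminescence recorded; Brefeldin A served as control.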

Chain of Nuclear receptor subfamily 1 group I member 3 (Homo sapiens) (Q14994 whole entry, looked up): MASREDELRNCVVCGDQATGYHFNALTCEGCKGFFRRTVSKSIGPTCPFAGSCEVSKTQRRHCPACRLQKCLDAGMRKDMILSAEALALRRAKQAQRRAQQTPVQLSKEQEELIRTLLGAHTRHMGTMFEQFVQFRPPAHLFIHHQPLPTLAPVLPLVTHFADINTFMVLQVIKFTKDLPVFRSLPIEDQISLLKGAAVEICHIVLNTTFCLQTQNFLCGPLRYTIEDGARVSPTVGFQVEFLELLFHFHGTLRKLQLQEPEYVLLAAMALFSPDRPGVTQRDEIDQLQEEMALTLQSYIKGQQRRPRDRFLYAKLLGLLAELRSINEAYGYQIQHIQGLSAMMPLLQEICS

Structure (SMILES) | Potency [1] | outcome [2] | Potency [3] | Potency [4] | Potency [5] | outcome [6] | Potency [7] | Potency [8] | Potency [9] | Potency [10] | Potency [11] | Potency [12] | outcome [13] | outcome [14] | Potency [15] | Potency [16] | Potency [17] | Potency [18] | Potency [19] | Potency [20]
O=C1c2c(O)cc(O)cc2OC(c2ccc(O)cc2)C1O (centres undefined) | inactive | inactive | inactive | inactive | inactive | inactive | inactive | inactive | inactive | inactive | inactive | inactive | inactive | inactive | inactive | 11.7 µM (active) | inactive | inactive |  | 
CC1=C2CC[C@]3(C)[C@H](CC=C4[C@@H]5CC(C)(C)CC[C@@H]5C(=O)[C@H](O)[C@]43C)[C@@]2(C)C=C(O)C1=O |  | inactive | inactive | inactive | inactive | inactive | inactive | inactive | inactive | inactive |  | inactive | inactive | inactive | inactive |  | inactive | inactive | inactive | inactive
CC(C)=CCC/C(C)=C/Cc1cc([C@@H]2CC(=O)c3c(cc(O)c(CC=C(C)C)c3O)O2)ccc1O |  | inactive | inactive | inactive | inactive | inactive | inactive | inactive | inactive | inactive | inactive |  | inactive | inactive | inactive | 23.4 µM (active) | inactive | inactive | inactive | inactive
COc1cc([C@@H]2c3cc4c(cc3C[C@@]3(O[C@@H]5O[C@H](CO)[C@@H](O)[C@H](O)[C@H]5O)COC(=O)[C@H]23)OCO4)cc(OC)c1OC | 0.0469 µM (active) | inactive | inactive | inactive | inactive | inactive | 0.0372 µM (active) | inactive | 0.0418 µM (active) | inactive | inactive | inactive | inactive | inactive | inactive | inactive | 0.048 µM (active) | inactive | inactive | inactive
COc1c(O)cc2c(c1O)C(=O)c1c(coc1C)C2=O | inactive | inactive | inactive | inactive | inactive | inactive | inactive | inactive |  | inactive | inactive | inactive | inactive | inactive |  | 10.5 µM (active) | inactive | 24.1 µM (active) | inactive | inactive
O=Cc1ccc2n1C[C@]1(OC2)O[C@H](CO)[C@@H](O)[C@@H]1O | inactive | inactive | inactive | inactive | inactive | inactive | inactive | inactive | inactive | inactive | inactive | inactive | inactive | inactive | inactive | inactive | inactive | inactive | inactive | inactive
CC1(C)CC[C@]2(CO)CC[C@]3(C)C(=CCC4[C@@]5(C)CC[C@H](O)C(C)(C)C5CC[C@]43C)C2C1 (some centres undefined) | inactive | inactive | inactive | inactive | inactive | inactive | inactive | inactive | inactive | inactive | inactive | inactive | inactive | inactive | inactive | inactive | inactive | inactive | inactive | 
O=Cc1ccc2n1C[C@]1(C[C@H](O)[C@@H](CO)O1)OC2 | inactive | inactive | inactive | inactive | inactive | inactive | inactive | inactive | inactive | inactive | inactive | inactive | inactive | inactive | inactive | inactive | inactive | inactive | inactive | inactive
C/C(=C\[C@@H](C)CC/C=C/CC/C=C/C(=O)O)[C@@H](O)[C@H](C)C(=O)CCCC1CC(=O)NC(=O)C1 | inactive | inactive | inactive | inactive | inactive | inactive | inactive | inactive | inactive | inactive | inactive | inactive | inactive | inactive | inactive | inactive | inactive |  | inactive | 
C[C@@H]1CC[C@]2(C(=O)O)CC[C@]3(C)C(=C2[C@H]1C)CC[C@@H]1[C@@]2(C)CC[C@H](O)C(C)(C)[C@@H]2CC[C@]13C |  | inactive | inactive | inactive | inactive | inactive | inactive | inactive | inactive | inactive | inactive | inactive | inactive | inactive | inactive | inactive |  | inactive | 34.4 µM (active) | inactive
C/C(=C\[C@H](C)C(=O)C[C@H](O)CC1CC(=O)NC(=O)C1)[C@@H]1OC(=O)CCCC/C=C/C[C@@H](O)[C@@H]1C | 7.43 µM (active) | inactive | inactive | inactive | inactive | inactive | 14.8 µM (active) | inactive | 2.64 µM (active) | inactive | 8.31 µM (active) | inactive | inactive | inactive | inactive | inactive |  | inactive | inactive | 12.2 µM (active)
O=C1CC(c2ccc(O)cc2)Oc2ccccc21 (centres undefined) |  | inactive | inactive | inactive | inactive | inactive | inactive | inactive |  | inactive | inactive | 23.4 µM (active) |  | inactive |  | 14.8 µM (active) |  | inactive | inactive | 
